The values that follow come from PubChem BioAssay (NCATS).

Each structure is given as a SMILES string. Records with an inconclusive call do not appear. Entries that show only a call come without a potency. The source made the active and inactive calls. Calls follow the shape of the dose curve; as a rule, active = well fitted inhibition curve with a large enough effect; inconclusive = small, poorly fitted or top-dose-only effect; inactive = flat fitted curve, though single readings scatter.

For this test, the system named is CRL-7250. As to the kind of experiment: qHTS assay to identify novel small-molecules to repurpose for Merkel cell carcinoma treatment (AID 1296009). Also: nearly all actives have a fitted effect of over 60% in size. The settings on record: MCC and control cell lines, CellTiter-Glo viability, 72 h; series mostly up to 92 µM. The essentials:
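qHTS format: cells treated with library compounds in DMSO across 8 (NPC) or 11 (MIPE) concentrations. Readout after 72 hr at 37 degree celsius was CellTiter-Glo luminescence.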
For orientation: In qHTS, concentration-response curves come from the screen itself.
Turning to `CC(=O)N(O)CCCCCN1C(=O)CCC1=O`, the Potency result was “inactive”. The same measure, in the same setting: next, `COC(=O)C(C)C1CCC2(C)C(=O)C=CC(C)(O)C2C1O` (configuration not stated): “inactive”; `COC(=O)C(CC1(O)c2ccccc2N2C(=O)C(CC(C)C)NC21)n1cnc2ccccc2c1=O` (configuration not stated): “inactive”. For `CC[C@H](C)[C@H](NC(=O)[C@H](Cc1ccc(O)cc1)NC(=O)[C@@H](N)C(C)C)C(=O)N[C@@H](Cc1cnc[nH]1)C(=O)N1CCC[C@H]1C(=O)N[C@@H](Cc1ccccc1)C(=O)O`, the outcome was “inactive [at 4.96 µM]”. On the same count and under the same terms, next, `CC1(C)CCC2(C(=O)OC3OC(COC4OC(CO)C(O)C(O)C4O)C(O)C(O)C3O)CCC3(C)C(=CCC4C5(C)CCC(O)C(C)(C(=O)O)C5CCC43C)C2C1O` (configuration not stated): “inactive [at 9.27 µM]”. On to `Cc1nc(C(=O)N2CCC[C@H]2Cc2nnc(-c3ccccc3)o2)c(-c2ccccc2F)s1`, for which the Potency entry was “inactive”. For the compound `CC(C#N)C(C)O[C@@H]1O[C@H](CO)[C@@H](O)[C@H](O)[C@H]1O` (some centres not stated), the Potency result was “inactive”. For the compound `COc1c2c(c(C)c3c1C(=O)OC3)OC1(C)CC(O)C34OC(OC)(OC3(C)C)C(O)CC4(C)C1C2` (configuration not stated), the Potency entry is “inactive”. `Cc1cc(CO)c(O)c(C(=O)CC2CC(=O)NC(=O)C2)c1`: the Potency entry is “inactive”. The same measure, in the same setting: the value for `CC(O)C(C)n1ncn(-c2ccc(N3CCN(c4ccc(OCC5COC(Cn6cncn6)(c6ccc(Cl)cc6Cl)O5)cc4)CC3)cc2)c1=O` (configuration not stated) was “inactive”. Take `CC(C)(C)NS(=O)(=O)c1cncc(-c2cc(F)c3nc(N)nn3c2)c1`: the Potency result is “inactive”.

`CC1(C)CC2C3=CCC4C5(C)CCC(OC6OC(CO)C(O)C(OC7OC(CO)C(O)C(OC8OC(CO)C(O)C(OC9OC(COC%10OC(CO)C(O)C(O)C%10O)C(O)C(O)C9O)C8O)C7O)C6O)C(C)(C)C5CCC4(C)C3(C)CCC2(C(=O)O)CC1O` (configuration not stated): the outcome is “inactive [at 9.27 µM]”.
